Assay results reported in PubChem BioAssay AID1457 (National Center for Advancing Translational Sciences (NCATS), 2008).
Hit rate of the full screen: of about 210,000 compounds, about 730 (0.35%) were called active. Inconclusive results (about 1%) are left out. The full list was thinned out, with actives kept by preference. A number with no mark means an inactive call. Calls come from the whole dose curve; as a rule, active = well fitted inhibition curve with a large enough effect; inconclusive = small, poorly fitted or top-dose-only effect; inactive = no such curve, though single readings can be large or run the other way.

Assay: qHTS Assay for Identifying the Cell-Membrane Permeable IMPase Inhibitors: Potentiation with Lithium;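 note: IP1 builds up when IMPase is blocked and the TR-FRET signal falls; nearly all actives have a fitted effect of over 50% in size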;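 for activity, negative = IMPase inhibition: plate controls were basal vehicle for no effect and high inhibitor control for full effect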
Details: CHO-M1 cells, IP1 TR-FRET (IP-One), carbachol + lithium; series mostly up to 59.4 µM; activity, negative = IMPase inhibition: at the top concentration
Text: NIH Chemical Genomics Center [NCGC]
NIH Molecular Libraries Probe Production centers Network [MLPCN]
Assay Submitter (PI): Wei Zheng
Lithium has been widely used for the treatment of bipolar disorder. But lithium has a narrow therapeutic index and it can cause side effects such as thirst, weight gain, tremor, polyuria and memory problems. Although the mechanism for lithium action in treatment of bipolar disorder is still not fully understood, inhibition of inositol monophosphatase (IMPase) and the subsequent depletion of the inositol pool in living cells have been implicated as the primary therapeutic benefit of lithium therapy. Therefore, a selective IMPase inhibitor with reduced side effects might be a good drug candidate to replace lithium for the treatment of bipolar disorder. Several IMPase inhibitors have been discovered previously. However, they are not suitable for therapeutic use because of their poor cell membrane penetrability or oral bioavailability; the development of new cell-permeable IMPase inhibitors is needed.
IMPase catalyzes the hydrolysis of inositol-1-phosphate (IP1) to release free inositol. Binding of an agonist to a Gq coupled GPCR results in the activation of PLC, which hydrolyzes the PIP2 to form inositol-1,4,5-trisphosphate (IP3) and diacyl glycerol (DAG). While DAG activates protein kinase C (PKC), IP3 triggers the elevation of intracellular free Ca2+. The IP3 is very rapidly inactivated by hydrolysis to IP2, IP1 and then inositol by a series of enzymes including IMPase. Free inositols are used for synthesis of PI and thus start another inositol cycle.
To identify new cell-permeable IMPase inhibitors, we developed a cell-based IMPase assay in which the cytosolic IP1 is measured by a time-resolved fluorescence resonance energy transfer (TR-FRET) assay. In this assay, an IP1 specific antibody is used to detect the labeled IP1 tracer. When the cell lysate contains the elevated IP1 due to the inhibition of IMPase, the TR-FRET between the labeled antibody and IP1 tracer is disrupted resulting in a reduction in the total signal. Since the TR-FRET is used, this cell-based assay is a homogenous assay without cell wash and medium change that is suitable for assay miniaturization and HTS. In this particular assay, a small amount of lithium is added to potentiate the response of weak activators.
NCGC Assay Protocol Summary:
A Chinese hamster ovary (CHO) cell line stably expressing the M1 receptor (CHO-M1) was obtained from ATCC and maintained in F-12 Kaighn's media (Invitrogen, Carlsbad, CA) supplemented with 10 % FBS, 100 units/ml penicillin, 100 ug/ml streptomycin and 250 ug/ml geneticin at 37C, 5% CO2 in a humidified atmosphere. Before the assay, aliquots of cells were frozen and stored at -135C. The assay was performed in 1536-well format. Data are reported for both the ratio of the two emission wavelengths, and also for the component 'donor' channel, Em2=620. […] AC50 values were determined from concentration-response data modeled with the standard Hill equation.
(1) Frozen CHO-M1 cells were thaw, washed once with fresh media and resuspended in F12K media containing 10% FBS, 100 units/ml penicillin and 100 ug/ml streptomycin. Cells were plated at 4ul/well (2000 cells) in white, tissue culture treated 1536-well plates, and then cultured at 37C, 5 % CO2 for 16 to 30 hours.
(2) Add 23 nl/well of compound in DMSO solution. The final titration for each compound was between 0.6 nM and 46 uM.
(4) Incubation at 37C, 5 % CO2 for 30 min.
(5) Add 1 ul/well of d2-conjugated IP1 (d2-IP1) and 1 ul/well of Eu+ cryptate conjugated anti-IP1 antibody (Eu+-Ab) prepared in the cell lysis buffer, both from the IP-One kit (Cisbio, MA).
(6) Incubate at room temperature for 10 minutes.
(7) Detect the assay plate (Ex = 320, Em1 =665 and Em2 620) in a ViewLux plate reader.
Potency is the fitted concentration of half-maximal effect.

| Compound | activity, negative = IMPase inhibition | Potency |
| --- | --- | --- |
| COc1cccc(Cn2c(=O)c(-c3cc(F)cc(F)c3)nc3cnc(OC)nc32)c1 | 0.937% |  |
| C[C@H]1Cc2c(-c3ccccc3)nc3c(c2CO1)CN(C(=O)C1CC1)CC3 | 11.8% |  |
| C[C@H]1Cc2c(-c3ccccc3)nc3c(c2CO1)CN(S(=O)(=O)c1ccc(Cl)c2nonc12)CC3 | 7.59% |  |
| CC(C)C[C@H](NC(=O)[C@H](O)[C@H](N)Cc1ccccc1)C(=O)O | -2.42% |  |
| CCOC(=O)c1c(C)nc(-c2ccccc2)nc1NC(=O)C(C)C | 2.09% [at 38.3 µM] |  |
| CC1Cc2cc(/C(O)=C3\C(=O)C(=O)N(CCN4CCOCC4)C3c3ccccc3F)ccc2O1 (centres undefined) |  | 10 µM (active) |
| CSc1ncnc2sc(C)c(C)c12 | 1.83% |  |
| COC1(C2=NCCN2)COc2ccccc2O1 (centres undefined) | 5.3% |  |
| C=C(C)C(=O)c1ccc(F)cc1 | 17.7% |  |
| CCN1C(=O)N[C@@H](c2ccccc2)[C@H](C(C)=O)[C@H]1C | 10.4% |  |
| O=C(Nc1ccncc1)c1cc(-c2ccccn2)nc2ccc(Br)cc12 |  | 2.82 µM (active) |
| COc1cccc([C@@H]2Oc3ccc(Br)cc3C(=O)[C@H]2OC(=O)NCc2ccc3c(c2)OCO3)c1 | 9.58% |  |
| CCOC(=O)c1c(NC(=O)CSc2nnc(Cc3csc(N)n3)n2C)sc(C)c1C | 36% [at 38.3 µM] |  |
| Brc1ccc(C2=NCCC(c3ccccc3)O2)cc1 (centres undefined) | 4.94% |  |
| CC(C)c1cnc(NC(=O)Cc2ccccc2)s1 | -1.45% |  |
| C/C(Nc1ccc2oc(=O)ccc2c1)=C1/C(=O)CC2[C@@H]1C2(C)C (some centres undefined) | 19% |  |
| COCOc1cc(OC)ccc1C(=O)/C=C/c1ccc([N+](=O)[O-])cc1 | -13.9% |  |
| COc1cccc(-n2c(=S)[nH]c3c(oc4ccccc43)c2=O)c1 |  | 12.6 µM (active) |
| COc1cccc(Cn2c(=O)c(C)nc3cnc(Oc4ccccc4)nc32)c1 | 18.7% |  |
| CCCCC[C@H](O)/C=C/[C@@H]1[C@@H](CC(=O)CCC(=O)O)[C@@H](O)C[C@H]1O | 17.9% |  |
| CC(=O)OC1C([N+]2(C)CCCCC2)C[C@H]2C3CC[C@H]4C[C@H](OC(C)=O)C([N+]5(C)CCCCC5)CC4(C)C3CCC12C (some centres undefined) | 27.8% |  |
| CC(=O)c1sc(NC(=O)c2cccc3ccccc23)nc1C | -12.6% [at 38.3 µM] |  |
| CC(=O)/C(C)=N/O | -3.22% |  |
| C=C(C(C)=O)C(O)c1cccs1 (centres undefined) | -3.84% |  |
| CSc1ccc(C#N)cc1NC(=O)c1cccc(Cl)c1 | -4.13% [at 38.3 µM] |  |

| Compound | activity, negative = IMPase inhibition | Potency |
| --- | --- | --- |
| Cc1nc(SCC(=O)Nc2cc(C)on2)c2c3c(sc2n1)CCCC3 |  | 10 µM (active) |
| O=C(NCc1ccco1)O[C@@H]1C(=O)c2cc(Br)ccc2O[C@H]1c1ccc2c(c1)OCO2 | 7.71% |  |
| COc1ccc(-c2nc(-c3ccccc3)oc2Nc2ccc3ccccc3c2)cc1 | 19.9% |  |
| Cc1ccc(NC(=O)O[C@@H]2C(=O)c3cc(Br)ccc3O[C@H]2c2ccc3c(c2)OCO3)cc1Br | 9.18% |  |
| CCN1C(=O)N[C@@H](c2ccccc2)C(C(=O)OC)=C1C | -7.94% |  |
| C/C=C(\C)C(=O)O[C@H]1CC(C)=C2C(=O)C=C(C)C2[C@@H]2OC(=O)[C@@](C)(OC(=O)C=C(C)C)C21 (some centres undefined) | -1.2% |  |
| CCOC(=O)c1ccc(Nc2cc(C)nc3nc(C)nn23)cc1 | 2.54% |  |
| CC(C)(C)OC(=O)NCCCCC1=CC2=CC(=O)C(C)(OC(=O)c3cccs3)C(=O)C2=CO1 (centres undefined) | 18.1% |  |
| CCOC(=O)c1c(-c2ccc(C)cc2C)csc1NC(=O)CSc1nnnn1C | 9.77% [at 38.3 µM] |  |
| Cc1ccc(C(=O)c2c(NC(=O)c3ccncc3)sc3c2CCCC3)cc1 | 42.5% [at 38.3 µM] |  |
| CC(=O)c1sc2nc(SCC(=O)N3CCCCC3)[nH]c(=O)c2c1C |  | 11.2 µM (active) |
| COc1ccc(CC(=O)Nc2ccc(-c3nnc(-c4ccccc4)o3)cc2)cc1 |  | 10 µM (active) |
| N#Cc1ccccc1NC(=O)c1cccc(COc2ccc(Cl)cc2Cl)c1 |  | 8.91 µM (active) |
| CCCCS(=O)(=O)N1C2=NC(C(=O)OC)=C(C(=O)OC)[C@@H]3N(Cc4ccccc4)c4ccccc4[C@]23C[C@H]1C(=O)OC | 6.96% |  |
| O=C1CN(c2nc(-c3ccccc3)c3cc(Br)ccc3n2)c2ccccc2N1 |  | 12.6 µM (active) |
| COC(=O)CCCC1=CC2=CC(=O)C(C)(OC(=O)c3cccs3)C(=O)C2=CN1CC1CC1 (centres undefined) | 4.7% |  |
| C[C@@]12CCC(=O)C=C1CC[C@H]1C2[C@@H](O)C[C@]2(C)[C@@H]1CC[C@@]2(O)C(=O)COC(=O)C1CCCC1 (some centres undefined) | -5% |  |
| O=C(CN1C(=O)c2cccc3cccc(c23)C1=O)N1CCCCC1 | -1.07% |  |
| C[N+](C)(CCCCCC[N+](C)(C)CCCN1C(=O)c2cccc3cccc(c23)C1=O)CCCN1C(=O)c2cccc3cccc(c23)C1=O |  | 10 µM (active) |
| CC/C=C\C/C=C\C/C=C\C/C=C\C/C=C\C/C=C\CCC(=O)NCCc1ccc(O)c(O)c1 | 14.2% |  |
| C=CC(C1=CC(=O)C=CC1=O)c1ccc(O)cc1 (centres undefined) | 38.9% |  |
| CC(=O)Nc1cc2ccc(OC(C)=O)cc2oc1=O |  | 8.91 µM (active) |
| COc1ccc(/C(O)=C2\C(=O)C(=O)N(Cc3ccco3)C2c2ccc(OC)cc2OC)cc1 (centres undefined) | -20.2% [at 38.3 µM] |  |
| COC(=O)CSc1nccc(-c2cccs2)n1 | -12.7% |  |
